pCIP destab = p/CIP protein destabilization. Q05BA5. F442A p/CIP-EGFP cells, EGFP fluorescence, 16 h. decrease of EGFP signal, % at 10 µM. actives 0.01% (n = 290,000);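 active = EGFP signal decrease of at least 30% at 10 µM or well 3 SD below plate mean, unless failing retest; inactive = the rest, including hits failing retest or dose response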
Target sequence (Q05BA5 1-1403): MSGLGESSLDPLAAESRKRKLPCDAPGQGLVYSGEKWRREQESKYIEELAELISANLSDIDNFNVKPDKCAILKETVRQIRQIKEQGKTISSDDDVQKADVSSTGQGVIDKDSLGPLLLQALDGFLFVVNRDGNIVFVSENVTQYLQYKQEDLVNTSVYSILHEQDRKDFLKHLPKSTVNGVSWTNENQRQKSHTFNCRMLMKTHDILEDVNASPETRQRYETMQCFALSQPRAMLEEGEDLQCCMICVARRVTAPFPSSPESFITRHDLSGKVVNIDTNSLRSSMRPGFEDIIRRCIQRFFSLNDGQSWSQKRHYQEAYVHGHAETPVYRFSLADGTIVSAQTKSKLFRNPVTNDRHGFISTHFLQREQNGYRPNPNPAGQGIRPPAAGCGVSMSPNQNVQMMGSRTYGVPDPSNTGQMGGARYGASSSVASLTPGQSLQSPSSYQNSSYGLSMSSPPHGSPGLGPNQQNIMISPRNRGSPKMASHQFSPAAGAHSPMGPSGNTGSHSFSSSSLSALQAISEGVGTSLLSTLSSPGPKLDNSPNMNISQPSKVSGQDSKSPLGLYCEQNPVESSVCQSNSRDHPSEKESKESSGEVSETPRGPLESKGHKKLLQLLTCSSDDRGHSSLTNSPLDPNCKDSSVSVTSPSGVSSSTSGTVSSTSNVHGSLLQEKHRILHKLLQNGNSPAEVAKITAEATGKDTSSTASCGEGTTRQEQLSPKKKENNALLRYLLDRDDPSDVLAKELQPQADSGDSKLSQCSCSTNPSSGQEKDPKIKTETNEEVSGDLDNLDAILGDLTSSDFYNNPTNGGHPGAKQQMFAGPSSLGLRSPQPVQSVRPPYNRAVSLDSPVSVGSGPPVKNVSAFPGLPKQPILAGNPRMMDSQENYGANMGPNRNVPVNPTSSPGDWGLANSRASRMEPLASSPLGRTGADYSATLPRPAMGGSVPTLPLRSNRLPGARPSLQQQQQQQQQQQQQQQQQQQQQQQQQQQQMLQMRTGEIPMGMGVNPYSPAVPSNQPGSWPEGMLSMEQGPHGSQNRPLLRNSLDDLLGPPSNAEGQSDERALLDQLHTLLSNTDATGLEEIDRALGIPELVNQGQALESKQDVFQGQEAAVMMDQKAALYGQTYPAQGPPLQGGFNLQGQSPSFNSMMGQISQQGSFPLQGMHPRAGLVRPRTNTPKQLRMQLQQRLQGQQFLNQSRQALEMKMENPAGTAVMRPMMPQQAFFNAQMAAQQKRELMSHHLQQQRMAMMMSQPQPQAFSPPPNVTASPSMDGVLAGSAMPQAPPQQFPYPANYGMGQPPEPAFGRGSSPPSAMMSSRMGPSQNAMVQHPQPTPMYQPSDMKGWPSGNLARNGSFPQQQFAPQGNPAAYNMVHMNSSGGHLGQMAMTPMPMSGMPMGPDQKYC
MsrA act = activators of bovine methionine sulfoxide reductase A. purified bovine MsrA, absorbance read-out. activation, % at 10.6 µM. actives 0.3% (n = 360,000). AID 602163; in the data active = activation above about 7.5%;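 note: 0% = vehicle and 100% = reference activator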
14-3-3 Bad PPI = disrupts binding of bovine 14-3-3 zeta to phospho-Bad peptide; inhibition, % at 21.7 µM; AID 781; TR-FRET 14-3-3zeta/Dy647-pBad peptide displacement, 1 h; actives 0.71% (n = 220,000); P63103;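 active = inhibition above about 70%, limit read from the data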;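 note: 0% = full 14-3-3 plus peptide FRET controls and 100% = background without 14-3-3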
MsrA inh = inhibits bovine methionine sulfoxide reductase A; purified bovine MsrA, absorbance read-out; inhibition, % at 15.5 µM; actives 0.75% (n = 360,000); in the data active = inhibition above about 4.5%;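 note: 0% = vehicle wells with enzyme and 100% = reference inhibitor wells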
MsrA activ conf = confirmation of bovine methionine sulfoxide reductase A activators; shares compounds with MsrA act; activation, % at 10.6 µM; actives 12% (n = 1,000); purified bovine MsrA, absorbance read-out; in the data active = activation above about 4%;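 note: enzyme coupled to thioredoxin and thioredoxin reductase with NADPH; 0% = vehicle wells and 100% = reference activator wells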
An asterisk follows results filed as active; x = no result shown. An excerpt weighted towards active compounds, which were near 1.4% of everything screened.

SMILES	pCIP destab	MsrA act	14-3-3 Bad PPI	MsrA inh	MsrA activ conf
Cc1c(C)n(CCc2ccccc2)c2ncnc(NCCO)c12	-6	10.0*	x	0	-1
O=C(O)c1cccc2c1-c1ccc([N+](=O)[O-])cc1C2=O	x	-1	x	3	x
Cc1cccc(NC(=O)CNC(=O)[C@@H](Cc2ccccc2)NC(=O)[C@H]2O[C@@H](n3ccc(=O)[nH]c3=O)[C@H](O)[C@@H]2O)c1C	x	x	x	1	x
c1ccc(SSc2ccccn2)nc1	x	11*	x	x	7.5*
CCOC(=O)c1c(C)[nH]c(C(=O)N/N=C/c2ccc(Br)cc2)c1C	-19	-2	2	2	x
O=C(Nc1nnc(-c2ccco2)o1)c1ccc(S(=O)(=O)N2CCCC2)cc1	1	16*	-10	2	-2
COC(=O)[C@@H](NCc1cccc(CN([C@H](C(=O)OC)C(C)C)S(C)(=O)=O)c1)C(C)C	-8	-5	x	0	x
CCc1nnc(NC(=O)CSc2nc(C)c3c(c2C#N)CCCC3)s1	-1	15*	1	x	-2
CCc1nc(NCC2CCCO2)c(C#N)c2c1COC(C)(C)C2 (stereo not drawn)	-6	-3	-5	3	x
CC(=O)c1ccc(S(=O)(=O)NCCC(=O)NC(C)c2ccncc2)cc1 (stereo not drawn)	x	-10	x	1	x
O=C(/C=C(\Nc1cccc(Cl)c1F)c1ccccc1)c1ccccc1	x	x	x	0	x
Cc1cc(-c2ccc(Cl)cc2)n2nc(N)nc2n1	-20	-10	-5	1	x
COC(=O)N/N=C/c1cn(Cc2ccc(F)cc2)c2ccccc12	-18	-3	-13	0	x
COc1ccc(-n2c(=O)[nH]cc(C(=O)Nc3ccc4c(c3)OCO4)c2=O)cc1OC	-13	12*	x	-1	0
COc1ccc2ccccc2c1/C=N/NC(=O)c1cccc(C)c1	x	9.4*	x	2	-1
COc1cccc(-c2cc3nc(NCCN4CCCC4)n(C)c(=O)c3s2)c1	x	12*	x	2	1
O=[N+]([O-])c1ccc(C=Nc2cccc3ccccc23)s1	-4	8.1*	8	x	6.5*
COc1ccc(C(=O)C(=O)N2CCN(C(=O)c3cc(C(F)(F)F)cc(C(F)(F)F)c3)CC2)cc1OC	x	x	x	1	x
O=C(/C=C/c1cccs1)Nc1nc(-c2ccccc2)cs1	-15	-6	3	1	x
CC1CCN(S(=O)(=O)c2ccc(C(=O)Nc3nnc(-c4ccco4)o3)cc2)CC1	2	-12	x	1	x
CC1=C(C#N)C(c2ccc(O)cc2)C2=C(CC(C)(C)CC2=O)N1 (stereo not drawn)	0	10*	3	0	-1
O=C(NCc1ccccc1Cl)[C@H]1CCCN1C(=O)[C@H]1CCCN1C(=O)c1cccs1	x	9.2*	x	-1	-3
CCc1nc2ccc(C(=O)Nc3ccc(NC(C)=O)cc3)cn2c1N(C)CCC(C)C	x	8.8*	x	-1	-1
COC(=O)Cn1nnc(N2CCOCC2)n1	-7	8.0*	-14	-1	1
CCOC(=O)C1=CN(Cc2cccc(F)c2)S(=O)(=O)N(CC)C1CCc1ccccc1 (stereo not drawn)	x	8.6*	x	0	1
SMILES	pCIP destab	MsrA act	14-3-3 Bad PPI	MsrA inh	MsrA activ conf
O=C(Nc1cccc(C(=O)O)c1)Nc1cccc2ccccc12	0	8.3*	x	0	-1
Cc1ccc(Nc2n[nH]c(=S)s2)cc1C	x	7.8*	x	1	1
CCCCC(=O)NNC(=S)NC(=O)c1cccc([N+](=O)[O-])c1	-17	11*	-7	1	1
O=C(CCCc1ccccc1)NCCC1=CCCCC1	-4	8.5*	-16	1	-2
Cc1nc(SCC(=O)NCc2ccc3c(c2)OCO3)c(C#N)c2c1CCCC2	-16	9.2*	5	-1	-2
CCCN1CCCCC(NC(=O)OC(C)(C)C)C1=O (stereo not drawn)	x	x	x	0	x
COc1ccc(-c2cn3cc([N+](=O)[O-])ccc3n2)cc1OC	-1	10*	-8	3	-2
CCCCN(C(=O)c1cc(Cl)nc2ccccc12)c1c(N)n(CCC)c(=O)[nH]c1=O	x	-9	x	1	x
CCC(=O)Nc1ccc(C(=O)Nc2cccnc2)cc1	-3	15*	-9	-1	-1
COc1ccc(C(C)=O)cc1CN1C(=O)C(C)N(c2ccc(C)cc2)C1=O (stereo not drawn)	-7	9.0*	1	1	-3
O=C(/C=C/c1c(F)cccc1Cl)N1CCc2ccccc2C1	-19	-2	x	-1	x
CCCCC(=O)NC(=S)Nc1ccc(NC(=O)C(C)C)c(OC)c1	8	-3	-5	0	x
CS(=O)(=O)c1ccc(C(=O)Nc2ccc(S(=O)(=O)N3CCCCC3)cc2)cc1	x	15*	x	0	0
CCOc1ccc(OCCC(=O)Nc2cccc(S(=O)(=O)N3CCCC3)c2)cc1	x	-4	x	-1	x
CC(C)OP(=O)(OC(C)C)C(C)NC(=O)Cc1ccccc1 (stereo not drawn)	2	17*	-3	0	0
C#CC(C)(O)C1CC(CC(=O)O)C1(C)C (stereo not drawn)	x	10*	x	x	-2
Cc1ccc(C(=O)Nc2nccc(C)n2)cc1	-2	8.7*	x	-1	-1
CCc1nc2ccccc2n1CC(=O)OCC(=O)N(CC(C)C)c1c(N)n(Cc2ccccc2)c(=O)[nH]c1=O	x	-1	x	0	x
NC(=O)c1ncn([C@@H]2O[C@H](C(=O)N[C@H](Cc3c[nH]c4ccccc34)C(=O)N3CCN(C(=O)N4CCCCC4)CC3)[C@@H](O)[C@H]2O)n1	x	x	x	0	x
CCOC(=O)N1CCN(C(=O)C[C@H]2C[C@@]3(C(=O)OC)C(=C[C@H](C(C)(C)C)O[C@@H]3C)N(CCC3=CCCCC3)C2=O)CC1	x	x	x	0	x
O=C1NCCN1CCNc1nc(NCC2CC2)nc2cc(-c3ccccc3)sc12	x	-2	x	2	x
O=[N+]([O-])c1ccc(N/N=C/c2cn(Cc3ccc(F)cc3)c3ccccc23)nc1	-46	17*	38	-1	0
CCCCC(=O)NNC(=S)NC(=O)c1ccc([N+](=O)[O-])cc1	-1	7.8*	-26	1	4.5*
O=C(c1cnccn1)N1CCCC(N2CCN(c3cccc(Cl)c3)CC2)C1 (stereo not drawn)	-19	-3	x	0	x
Cc1ccc(C(=O)NC(=S)NNC(=O)CC#N)cc1	2	7.8*	-14	0	4.1*
SMILES	pCIP destab	MsrA act	14-3-3 Bad PPI	MsrA inh	MsrA activ conf
CSc1oc(-c2ccccc2)nc1S(=O)(=O)c1ccc(C)cc1	-5	8.0*	9	3	-1
CC(=O)Cn1ncc(N(C)Cc2ccccc2)c(Cl)c1=O	7	-3	x	1	x
COC(=O)C1=C(C)N(Cc2ccc(Cl)cc2)C(=S)NC1c1ccc(Br)cc1 (stereo not drawn)	x	x	x	2	x
COc1ccc(NC(=O)CSc2nc(C)c3c(c2C#N)CCCC3)cc1	-12	1	-1	1	x
Cc1ccc(S(=O)(=O)NC(=O)N(CCC#N)Cc2ccccc2)cc1	-9	-5	x	-2	x
Cc1cccc(C(=O)N2CCCC(N3CCN(c4cccc(Cl)c4)CC3)C2)n1 (stereo not drawn)	-6	17*	x	0	-3
COc1ccc(/C=C(\C#N)C(=O)N=CN(C)C)cc1	-3	-2	-3	1	x

Source: PubChem BioAssay (several laboratories)
